# Reference: PubChem BioAssay (Tox21)
# Unmarked numbers belong to inactive results. Calls of active or inactive are those of the source. Calls follow the shape of the dose curve; as a rule, active = well fitted curve in the direction sought with a large enough effect in the repeat runs; inconclusive = weak or mixed curves; inactive = flat fitted curve, though single readings scatter.
# Assay: qHTS assay to test for compound auto fluorescence at 590 nm (red) in HEK293 cell free culture (AID 720683)
# Settings: cell-free medium autofluorescence, Ex540/Em590 red; series mostly up to 91.3 µM
# Method in brief: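 Tox21 10K library compounds were pinned into cell-free DMEM with 10% FBS and fluorescence was read at excitation 540 nm. Activity is expressed as Rose Bengal sodium equivalency.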
# % is scaled to controls: 0 for no effect and ±100 for the full control effect.
Structure (SMILES),outcome,"fluorescence, % of fluorescent control"
C/C=C/C=C/CCCCCCCO,inactive,–
Cc1cc(OI)c(C(C)C)cc1-c1cc(C(C)C)c(OI)cc1C,inactive,–
CCCCN(CCCC)CCCOC(=O)c1ccc(N)cc1,–,0.0804% [at 18.6 µM]
CCCCC1C(=O)N(c2ccccc2)N(c2ccc(O)cc2)C1=O (stereo not drawn),–,0.0102% [at 18.6 µM]
CC(C)(C)CC(C)(C)c1ccc(OCCO)cc1,inactive,–
CC(C)(C)C(=O)O,inactive,–
CCCCC/C(=C\c1ccccc1)CO,inactive,–
C[N+]1(C)CCC(=C(c2ccccc2)c2ccccc2)CC1,–,-0.165% [at 18.6 µM]
CO[C@H]1C=CO[C@@]2(C)Oc3c(C)c(O)c4c(O)c(c5c(c4c3C2=O)=NC2(CCN(CC(C)C)CC2)N=5)NC(=O)/C(C)=C\C=C/[C@H](C)[C@H](O)[C@@H](C)[C@@H](O)[C@@H](C)[C@H](OC(C)=O)[C@@H]1C,inactive,–
CCC(C)=O,inactive,–
C[N+](C)(C)CCOC(N)=O,inactive,–
CN1CCN(CCCN2c3ccccc3Sc3ccc(S(=O)(=O)N(C)C)cc32)CC1,–,0.122% [at 18.6 µM]
CCCCCC=CCC=CCCCCCCCC(=O)OCC,inactive,–
Cc1cc(O)c(C(C)C)cc1Cl,inactive,–
CCC(Cc1ccccc1)(C(=O)c1ccc(N2CCOCC2)cc1)N(C)C (stereo not drawn),inactive,–
CCOC(=O)[C@@H](C)Oc1ccc(Oc2nc3ccc(Cl)cc3o2)cc1,inactive,–
CC(=O)[C@H]1CC[C@H]2[C@@H]3C[C@H](C)C4=CC(=O)CC[C@]4(C)[C@H]3[C@@H](O)C[C@]12C,–,-0.395% [at 18.6 µM]
CNCCCC1c2ccccc2C=Cc2ccccc21,–,-0.009% [at 18.6 µM]
CCc1c2c(nc3ccc(OC(=O)N4CCC(N5CCCCC5)CC4)cc13)-c1cc3c(c(=O)n1C2)COC(=O)[C@]3(O)CC,inactive,–

Structure (SMILES),outcome,"fluorescence, % of fluorescent control"
CC(=O)CC(c1ccc([N+](=O)[O-])cc1)c1c(O)c2ccccc2oc1=O (stereo not drawn),–,-0.0043% [at 18.6 µM]
CC(C)(CCl)c1ccccc1,inactive,–
CCC(C(=O)OCCN(CC)CC)c1ccccc1 (stereo not drawn),inactive,–
CCOC(=O)c1ccccc1C,inactive,–
CC1CC(=O)NN=C1c1ccc(NCC(C)(C)NCC(O)COc2cc(Cl)ccc2C#N)cc1 (stereo not drawn),inactive,–
CC[C@@H]([C@H](C)O)n1ncn(-c2ccc(N3CCN(c4ccc(OC[C@@H]5CO[C@@](Cn6cncn6)(c6ccc(F)cc6F)C5)cc4)CC3)cc2)c1=O,inactive,–
CCn1nc(C)c2c1C(=O)NCC(c1ccc(O)cc1)=N2,inactive,–
CCn1cc(C(=O)O)c(=O)c2cc(F)c(N3CCNCC3)nc21,–,-0.252% [at 18.6 µM]
CNC(=S)NC,inactive,–
CCCCOC(=O)CCS,inactive,–
Fc1c(F)c(F)c(Br)c(F)c1F,inactive,–
N#C/C(=C1\SCC(c2ccccc2Cl)S1)n1ccnc1 (stereo not drawn),inactive,–
CCC(C)(C)C1CCC(O)CC1 (stereo not drawn),inactive,–
O=S(=O)(c1ccccc1)c1ccc(Cl)cc1,inactive,–
CC(C)OCC1CO1 (stereo not drawn),inactive,–
c1cnc2c(n1)CCCC2,inactive,–
COC(=O)Nc1nc2ccc(C(=O)c3cccs3)cc2[nH]1,inactive,–
CCCCCCCCCCCC[N+](C)(C)CC(=O)[O-],inactive,–
O=C(Nc1ccc([N+](=O)[O-])cc1)Nc1ccc([N+](=O)[O-])cc1,inactive,–
